Test results published in PubChem BioAssay (NCI).
Compounds without any hit were thinned out: in the full panel of roughly 83,000, 20% have a hit.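 Assay: single dose, 48 h. Readout: percent growth (0 = no net growth; negative = cell death). Active: <10.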 Activity calls are given as the source filed them.

Key:
Experiment in all cases: NCI-60 one-dose screen, 48 h (100 = growth as untreated, 0 = no growth, -100 = all killed)
Conditions in all cases: 10 µM unless noted
NCI-H322M lung = tested on: NCI-H322M lung
HOP-62 NSCLC = tested on: HOP-62 NSCLC
NCI-H460 lung = tested on: NCI-H460 lung
HOP-92 NSCLC = tested on: HOP-92 NSCLC
NCI-H522 lung = tested on: NCI-H522 lung
A549/ATCC NSCLC = tested on: A549/ATCC NSCLC
786-0 renal = tested on: 786-0 renal
COLO 205 colon = tested on: COLO 205 colon
DU-145 prostate = tested on: DU-145 prostate
NCI-H226 lung = tested on: NCI-H226 lung

Measured: growth

COc1cc(/C=C/C(=O)c2ccc(F)cc2)ccc1Oc1nc(NCCO)nc(N2CCOCC2)n1
inactive: NCI-H322M lung 97.4% | HOP-62 NSCLC 102% | NCI-H460 lung 94.2% | HOP-92 NSCLC 94.2% | NCI-H522 lung 64.9% | A549/ATCC NSCLC 101% | 786-0 renal 98.3% | COLO 205 colon 122% | DU-145 prostate 98.4%

[Cl][Ru].c1ccc(-c2cccc(-c3ccccn3)n2)nc1.c1ccc(-c2ccnc3c2ccc2c(-c4ccccc4)ccnc23)cc1
active: HOP-92 NSCLC -12.5% | COLO 205 colon -60%
inactive: NCI-H226 lung 80.1% | NCI-H322M lung 76.6% | HOP-62 NSCLC 78.7% | NCI-H460 lung 54.8% | NCI-H522 lung 13.3% | A549/ATCC NSCLC 60.5% | 786-0 renal 89.3% | DU-145 prostate 32.6%

O=C(CSc1nc2sc3c(c2c(=O)n1-c1ccc(Cl)cc1)CCCC3)NNC(=O)Nc1ccc(Cl)c(C(F)(F)F)c1
active: HOP-92 NSCLC -12.3% | NCI-H522 lung 5.53%
inactive: NCI-H226 lung 53.4% | NCI-H322M lung 52.2% | HOP-62 NSCLC 58.8% | NCI-H460 lung 11.8% | A549/ATCC NSCLC 34% | 786-0 renal 52.2% | COLO 205 colon 53.4% | DU-145 prostate 32.2%

COc1cccc(NC2=CC(=O)C(C)=C(C)C2=O)c1
inactive: NCI-H226 lung 97% | NCI-H322M lung 102% | HOP-62 NSCLC 106% | NCI-H460 lung 101% | HOP-92 NSCLC 104% | NCI-H522 lung 49.8% | A549/ATCC NSCLC 101% | 786-0 renal 95.8% | COLO 205 colon 103% | DU-145 prostate 113%

CSc1ccc2c(c1)N(C(=O)/C(C#N)=C/c1c[nH]c3ccccc13)c1ccccc1S2
inactive: NCI-H226 lung 50.4% | NCI-H322M lung 86.1% | HOP-62 NSCLC 59.9% | NCI-H460 lung 45.5% | HOP-92 NSCLC 44.1% | A549/ATCC NSCLC 47.3% | 786-0 renal 50% | COLO 205 colon 40.8% | DU-145 prostate 51.3%
active: NCI-H522 lung 5.48%

Clc1ccc(-c2cn3cc(Cc4ccc(Cl)c(Cl)c4)sc3n2)cc1
inactive: NCI-H226 lung 85.7% | NCI-H322M lung 70.5% | HOP-62 NSCLC 70.4% | NCI-H460 lung 22.5% | HOP-92 NSCLC 81.8% | NCI-H522 lung 76% | A549/ATCC NSCLC 61.3% | 786-0 renal 84% | COLO 205 colon 42.7% | DU-145 prostate 69.6%

Cc1nc(-c2cc3ccccc3oc2=O)ccc1C(=O)/C=C/c1ccccn1
active: 786-0 renal 6.4%
inactive: NCI-H322M lung 86.3% | HOP-62 NSCLC 103% | NCI-H460 lung 41.1% | HOP-92 NSCLC 80.3% | NCI-H522 lung 58.6% | A549/ATCC NSCLC 66.5% | COLO 205 colon 94.7% | DU-145 prostate 47.3%

O=C(c1ccc(O)cc1)C1[C@H](c2ccc(Cl)cc2)[C@@H](c2ccccc2)NC12C(=O)Nc1ccc(Cl)cc12 (stereo partly specified)
inactive: NCI-H322M lung 61.2% | HOP-62 NSCLC 64.6% | NCI-H460 lung 20.6% | HOP-92 NSCLC 35.2% | NCI-H522 lung 71.7% | A549/ATCC NSCLC 33.5% | 786-0 renal 52.3% | COLO 205 colon 61% | DU-145 prostate 52.4%

C#Cc1nc(C2=C(C)C(OC(C)=O)/C(=N/OC(C)=O)C2)cs1 (stereo unspecified)
active: HOP-62 NSCLC -46.9% | HOP-92 NSCLC -79.9% | NCI-H522 lung -86.2% | 786-0 renal -87.9%
inactive: NCI-H322M lung 116% | NCI-H460 lung 36.1% | A549/ATCC NSCLC 69.7% | COLO 205 colon 51.3% | DU-145 prostate 67%

Cc1sc2nc(NCc3ccccc3Cl)[nH]c(=O)c2c1C
inactive: NCI-H322M lung 96.6% | HOP-62 NSCLC 93.4% | NCI-H460 lung 50.4% | HOP-92 NSCLC 91.3% | NCI-H522 lung 95.3% | A549/ATCC NSCLC 84% | 786-0 renal 91% | COLO 205 colon 113% | DU-145 prostate 98%

NS(=O)(=O)c1cccc(Nc2nc(SCC(=O)c3ccc([N+](=O)[O-])cc3)nc3ccccc23)c1
inactive: NCI-H322M lung 82.7% | HOP-62 NSCLC 71.9% | NCI-H460 lung 36.3% | HOP-92 NSCLC 52% | NCI-H522 lung 19.3% | A549/ATCC NSCLC 70.6% | 786-0 renal 44.6% | COLO 205 colon 83.1% | DU-145 prostate 42.8%

O=C(CSc1nnc(-c2ccc3nc(-c4ccc(Cl)cc4)[nH]c3c2)o1)Nc1ccc(C(=O)/C=C/c2ccc(Cl)cc2)cc1
inactive: NCI-H322M lung 95.4% | HOP-62 NSCLC 97.9% | NCI-H460 lung 102% | HOP-92 NSCLC 94.2% | NCI-H522 lung 88.4% | A549/ATCC NSCLC 95.5% | 786-0 renal 92.6% | COLO 205 colon 118% | DU-145 prostate 111%

[Cl][Ru].c1ccc(-c2cc(-c3ccccn3)nc(-c3ccccn3)c2)cc1.c1ccc(-c2ccnc3c2ccc2c(-c4ccccc4)ccnc23)cc1
active: NCI-H322M lung -6.84% | NCI-H460 lung -63% | HOP-92 NSCLC -42.9% | NCI-H522 lung -52.8% | 786-0 renal 6.1% | COLO 205 colon -77.9% | DU-145 prostate 7.67%
inactive: HOP-62 NSCLC 25.1% | A549/ATCC NSCLC 14.8%

Nc1cc(-c2c[nH]c3ccc(Cl)cc23)nc2cc(-c3c[nH]c4ccc(Cl)cc34)nn12
inactive: NCI-H322M lung 56.8% | HOP-62 NSCLC 85.7% | NCI-H460 lung 12.1% | HOP-92 NSCLC 28.9% | NCI-H522 lung 28.8% | A549/ATCC NSCLC 44.2% | 786-0 renal 60.5% | COLO 205 colon 93.2% | DU-145 prostate 53.4%
